Data from PubChem BioAssay AID1030 (National Center for Advancing Translational Sciences (NCATS), 2008).
Out of some 220,000 compounds screened, about 16,000 (7.3%) were called active. About 25% were inconclusive and are not listed. This excerpt belongs to a sample that is enriched for actives. Values without a mark were called inactive. Calls follow the shape of the dose curve; as a rule, active = well fitted inhibition curve with a large enough effect (not every such curve was filed as active); inconclusive = small, poorly fitted or top-dose-only effect, or another doubt; inactive = no such curve, though single readings can be large or run the other way.

What follows are molecules tested against Aldehyde dehydrogenase 1A1 (Homo sapiens) (UniProt P00352) (assay: qHTS Assay for Inhibitors of Aldehyde Dehydrogenase 1 (ALDH1A1)). Conditions: Purified ALDH1A1, NADH fluorescence, propionaldehyde substrate; series mostly up to 75.3 µM; activity, negative = inhibition: at the top concentration.
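For activity, negative = inhibition in this document: plate controls were no enzyme wells and a reference inhibitor.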
Potency is read from the fitted curve at half-maximal effect.

Chain of Aldehyde dehydrogenase 1A1 (Homo sapiens) (P00352 whole entry, looked up): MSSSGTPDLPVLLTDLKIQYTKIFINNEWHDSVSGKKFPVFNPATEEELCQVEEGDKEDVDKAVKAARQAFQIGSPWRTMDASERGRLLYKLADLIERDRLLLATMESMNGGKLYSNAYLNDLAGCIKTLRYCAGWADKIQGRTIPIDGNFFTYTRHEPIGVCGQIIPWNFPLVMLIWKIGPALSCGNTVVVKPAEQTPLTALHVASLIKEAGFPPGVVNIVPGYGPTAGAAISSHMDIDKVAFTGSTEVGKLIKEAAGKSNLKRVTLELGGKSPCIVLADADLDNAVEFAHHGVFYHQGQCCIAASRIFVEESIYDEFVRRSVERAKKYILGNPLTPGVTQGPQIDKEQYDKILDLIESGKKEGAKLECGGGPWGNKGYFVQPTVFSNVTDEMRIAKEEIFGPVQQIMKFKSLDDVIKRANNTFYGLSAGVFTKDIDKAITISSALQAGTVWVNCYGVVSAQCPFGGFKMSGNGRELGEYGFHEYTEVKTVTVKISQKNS

Structure (SMILES) | activity, negative = inhibition [%] | Potency
C=CCn1c(SCc2csc(C)n2)nc2scc(-c3ccc(C)o3)c2c1=O |  | 22.4 µM (active)
CC(=C1C(=O)c2ccccc2C1=O)N1CCN(c2ccccn2)CC1 |  | 12.6 µM (active)
COC(=O)C1=C(C)Nc2ncnn2C1c1ccco1 (centres undefined) | 2.79 | 
COc1cccc(NC(=O)CN(C)C(C)C(=O)Nc2ccc(C#N)cc2)c1 (centres undefined) | 1.94 | 
COC(=O)C1=C(NC(=O)C(C)(C)C)CCS1 | 6.13 | 
CCNC(=O)COc1cc(C)c(Br)c(C)c1 | 10 | 
O=C(NNS(=O)(=O)c1ccc(Cl)cc1)C1CCN(Cc2ccccc2)CC1 |  | 22.4 µM (active)
Cc1ccc(-n2nc3cc(Cl)c(NC(=O)c4ccco4)cc3n2)cc1 | 7.28 | 
CCc1nnc(NC(=O)CSc2nc3ccccc3c(=O)n2CCCOC)s1 | -2.48 | 
COc1cc(CN2CCNC(=O)C2CC(=O)NCCc2ncccc2C)cc(OC)c1 (centres undefined) |  | 23.8 µM (active)
Cc1ccc(S(=O)(=O)NCCc2nnc3ccc(SCc4cccnc4)nn23)cc1 | -5.59 | 
CC(=O)C1C(c2ccc(Cl)cc2)c2c(n[nH]c2C)CC1(C)O (centres undefined) | 2.01 | 
Cc1c(Br)c([N+](=O)[O-])nn1CC(=O)N1CCN(Cc2ccccc2)CC1 | -11.6 | 
CCOc1c2ccc(C(=O)NCc3ccc(OC(F)(F)F)cc3)cc2nn1C |  | 3.16 µM (active)
O=C(CN1CCCCC1)Nc1ccccc1Cl | 14.8 | 
O=C(O)C1CCN(C(=O)OCc2ccccc2)CC1 | 11.2 | 
CC(CC(=O)N1CCN(c2ccccc2)CC1)c1ccccc1 (centres undefined) | 13.1 | 
O=C(NCc1cccnc1)c1cccc(-c2cc3ccccc3oc2=O)c1 | -7.95 | 
N#CC1=C(SCc2ccccc2)NC(=O)C(C#N)C12CCCC2 (centres undefined) |  | 3.98 µM (active)
CCOC(=O)C(C)n1nc(-c2ccccc2)c2ccccc2c1=O (centres undefined) | -4.13 | 
O=c1[nH]c(N2CCN(Cc3ccc4c(c3)OCO4)CC2)nc2c1CCCC2 | -5.99 | 
COc1ccc(CCNC(=O)CC2SC(=Nc3cc(C)cc(C)c3)NC2=O)cc1OC (centres undefined) |  | 12.6 µM (active)
COc1ccc(C(=O)Nc2ccc(S(=O)(=O)NC(C)C)cc2)cc1 | 1.37 | 
Oc1ccccc1C=NC1CCCCC1N=Cc1ccccc1O (centres undefined) | 11 | 
CCCCOCCCNC(=O)c1ccccc1OCC | 3.62 | 
Cc1csc(SCC(=O)Nc2sccc2C#N)n1 | -1.71 | 
COC(=O)C(C)N=Cc1ccccc1 (centres undefined) | 6.45 | 

Structure (SMILES) | activity, negative = inhibition [%] | Potency
COc1cc(C(F)(F)F)c(C(=O)N(C)c2ccc(Cl)cc2)cn1 | 13.8 | 
O=C(NC1CC1)c1cccc(Br)c1 | 2.69 | 
CCCCc1ccc(S(N)(=O)=O)cc1 | -5.42 | 
O=C(c1cc(=O)c2ccccc2o1)N1CCN(c2ccccc2)CC1 | -7.27 | 
COc1ccc(/C=N\NC(=O)c2sc(N)nc2C)cc1OC | 2.89 | 
CCOc1ccc(S(=O)(=O)N(CC(=O)NCC(F)(F)F)Cc2ccco2)cc1 | 3.47 | 
O=C(NCc1cccnc1)c1nc(-c2cccs2)no1 | 9.75 | 
Nc1nnc(SCC(=O)Nc2ccc3nc(SCC(=O)Nc4ccccc4)sc3c2)s1 | -10.4 | 
O=C(NNc1cc(Cl)ccc1Cl)c1cccnc1Cl | 2.84 | 
O=C(/C=C/c1ccc(N2CCOCC2)cc1)c1ccccc1 |  | 31.6 µM (active)
CCOc1ccc2sc(NS(=O)(=O)c3ccc(N)cc3)nc2c1 | 6.19 | 
CCCN(CCC)S(=O)(=O)c1ccc(C(=O)NNC(=O)c2cc(OC)c(OC)c(OC)c2)cc1 | 17.2 | 
Cc1cccc(N2C(=O)SC(N(CC(=O)O)c3cccc(C)c3)C2=O)c1 (centres undefined) |  | 14.1 µM (active)
CN1CCN(S(=O)(=O)c2ccc(N3CCN(S(=O)(=O)c4cccs4)CC3)nc2)CC1 | -7.82 | 
Cc1ccc(NC(=O)C(=O)NCc2ccc(/C=N/NC(=O)c3c(C)nc4cc(C)ccn34)o2)cc1 | -4.69 | 
COc1ccc(N2CCN(CCCNC(=O)C3CCN(S(=O)(=O)N4CCOCC4)CC3)CC2)cc1 | 6.15 | 
CCCCC(=O)NCc1ccc(F)cc1 | 14.5 | 
N#Cc1ccccc1-n1c(N)c(C(=O)N2CCCC2)sc1=S |  | 11.2 µM (active)
CCOC(=O)c1sc(NC(=O)CSc2nc3c(c(=O)n2-c2ccccc2)SCC3)c(C(=O)OCC)c1C | 3.33 | 
CCn1cc(CN2CCCC(CNS(=O)(=O)Cc3ccccc3)C2)cn1 (centres undefined) | 5.21 | 
Cc1cc(NC(=O)CN2CCCC(C)C2)n(-c2nc3ccccc3s2)n1 (centres undefined) | 0.548 | 
Cc1nnsc1C(=O)NCc1c(F)cccc1Cl | 9.4 | 
COc1cc(CN2CC(C)CC(C)C2)cc([N+](=O)[O-])c1O (centres undefined) | -4.5 | 
Cc1cc(Cl)ccc1NC(=S)NCCCN1CCCC1=O | 6.05 | 
CCOC(=O)c1ccc(NC(=O)c2cc(=O)[nH]c3ccccc23)cc1 | -6.06 | 
O=C(CCN1C(=O)/C(=C/c2cccs2)SC1=S)NNC(=O)c1cccc(O)c1 | 1.24 | 
Cn1c2c(c(=O)n(C)c1=O)C1c3ccccc3OCC1C(C)(C)O2 (centres undefined) |  | 28.2 µM (active)
